Only some compounds are listed: those with a hit (about 2.3% of all), similar ones and a draw of the others.
M1 ag: human M1 muscarinic receptor agonism; P11229; CHO-K1 hM1, Fluo-8 calcium fluorescence, agonist mode; 0% DMSO, 100% acetylcholine EC100; AID 588814; hit rate 0.33% among 360,000; activation, % at 3 µM;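 active means activation above the run's mean compound activation plus 3 SD, cut at about 16% in these data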;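 further: peak over basal fluorescence ratio within a 140 s kinetic read after compound addition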
Target sequence (P11229 whole entry, looked up): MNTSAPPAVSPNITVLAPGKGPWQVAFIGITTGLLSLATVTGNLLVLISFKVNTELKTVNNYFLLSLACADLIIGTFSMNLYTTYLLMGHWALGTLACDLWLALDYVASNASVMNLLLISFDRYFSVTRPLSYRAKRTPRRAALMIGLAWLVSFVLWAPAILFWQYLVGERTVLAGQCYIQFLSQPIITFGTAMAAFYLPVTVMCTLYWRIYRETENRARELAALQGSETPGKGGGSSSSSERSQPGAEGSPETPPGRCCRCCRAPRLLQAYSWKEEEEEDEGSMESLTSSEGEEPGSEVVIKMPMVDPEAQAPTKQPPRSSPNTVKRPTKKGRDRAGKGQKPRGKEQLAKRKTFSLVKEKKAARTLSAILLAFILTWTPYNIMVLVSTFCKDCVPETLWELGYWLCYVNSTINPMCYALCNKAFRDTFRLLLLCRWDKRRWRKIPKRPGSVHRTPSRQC
CHO-K1 Ca ag: nonselective activator or artifact in parental CHO-K1 cells | AID 602248 | hit rate 0.48% among 360,000 | Fluo-8 calcium fluorescence; scaled to maximal ATP response, vehicle zero | activation, % at 3 µM; in the data active means activation above about 15%;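 further: untransfected CHO-K1 host cells lacking M1 receptor as counterscreen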
M1 PAM: positive allosteric modulators of human M1 muscarinic receptor; activation, % at 3 µM; AID 588819; CHO-K1 hM1, Fluo-8 calcium fluorescence, ACh EC20; 0% = ACh EC20, 100% = maximal ACh; P11229; hit rate 0.088% among 360,000; in the data active means activation above about 19%, passing the limit was not always enough
CHRM1 antagonist: human CHRM1 antagonism | P11229 | CHO-K1 hM1, Fluo-8 calcium fluorescence, ACh EC80 antagonist | inhibition, % at 3 µM | hit rate 1.3% among 360,000 | AID 588852;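 active means percent inhibition above its own plate's cutoff, namely the mean of that plate's compound wells plus 3 SD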;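 further: peak over basal fluorescence ratio during 140 s after agonist addition; 0% = ACh EC80 plus DMSO and 100% = DMSO alone without agonist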
CHO-K1 Ca PAM: M1 PAM counterscreen hit in parental CHO-K1 cells | ATP EC20, Fluo-8 calcium fluorescence; 0% at ATP EC20, 100% at ATP max | activation, % at 3 µM | AID 602247 | hit rate 0.02% among 360,000;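 active means activation above the run cutoff, the mean activation of all test compounds plus 3 SD, cut at about 40% in these data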;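 further: peak over basal fluorescence ratio in a 140 s read after ATP addition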
CHO-K1 Ca antag: counter-screen for M1 antagonists: effect in parental CHO-K1 cells; inhibition, % at 3 µM; ATP-induced calcium, Fluo-8 fluorescence; hit rate 0.6% among 360,000;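 active means inhibition above a per-plate cutoff, the plate's mean sample inhibition plus 3 SD, cut at about 24% in these data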;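 further: 0% = DMSO plus EC80 ATP and 100% = DMSO alone without ATP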
The depositor's hits bear a star; . = no result shown.

SMILES	M1 ag	CHO-K1 Ca ag	M1 PAM	CHRM1 antagonist	CHO-K1 Ca PAM	CHO-K1 Ca antag
Cc1ccc(-c2csc(NC(=O)CSC3=NCCS3)n2)cc1	-6	0	-10	4	-6	25*
COc1ccc(S(=O)(=O)N2CCOCC2)cc1NC(=O)c1ccc(=O)[nH]c1	-3	1	6	-10	-3	54*
CCN1CCN(C(=O)C(C)Nc2ccc(OC)cc2OC)CC1 (stereo not drawn)	-4	0	5	-7	5	-4
O=C(Nc1ccc(O)c(-c2nc3ccccc3s2)c1)C1=COCCO1	-8	3	-22	79*	16	-9
Cc1ccc(OCCCC(=O)N(C)CC(=O)Nc2c(C)cccc2C)cc1	-1	1	12	-18	16	-14
O=C(c1cccc(N2C(=O)c3ccccc3C2=O)c1)N1CCCCCC1	-3	1	2	1	2	-6
C=CCc1cccc(CNc2cnc3ccccc3c2)c1O	2	9	-12	40*	-23	39*
OC[C@@H]1CN(Cc2cccs2)C[C@H](n2cnc3c(NCc4ccco4)ncnc32)O1	-3	0	2	-2	4	-4
COc1ccccc1NC(=O)N1c2ccc(F)cc2CCC1C (stereo not drawn)	-2	0	-4	17	-9	24*
O=[N+]([O-])c1ccc(C=CC=Cc2ccccc2)cc1	-1	1	8	-6	10	-6
CCCCCCCCCCCCCCCC[N+](C)(C)Cc1ccc(F)cc1	-8	1	-24	44*	32	-21
Cc1c(C(=O)OC(C)C(C)C[N+](C)(C)C)oc2ccccc12 (stereo not drawn)	-6	0	-24	99*	0	9
CCOc1ccccc1N(CC(=O)N1CCCCCC1)S(=O)(=O)c1ccc(C)cc1	-6	0	-1	1	-2	-3
CN1CCc2nc3ccc(Cl)cc3c(-c3ccccc3Cl)c2C1	-12	0	-26	93*	-6	11
CN(C)CCCOC(=O)COc1ccc(Br)cc1	-5	1	-1	0	13	-8
Cc1ccc(-c2c3c(=O)n(C)c(=O)n(C)c3cn2Cc2ccccc2)cc1	-6	4	10	-8	19	-5
Cc1ccc(CN2CCN(CCCn3cnc4c(OCc5ccccc5)ncnc43)CC2)cc1	-8	5	-26	47*	-7	-10
CCC1(c2ccc(F)cc2)NC(=O)N(CC(=O)c2cc(C)n(C3CC3)c2C)C1=O (stereo not drawn)	30*	26*	1	7	28	1
CC(C)(C)c1ccc(C(=O)Nc2cccc3c(=O)[nH][nH]c(=O)c23)cc1	-6	0	7	-1	-10	11
O=C(CN1C(=O)/C(=C/c2ccc(Cl)cc2)SC1=S)NC1C=CS(=O)(=O)C1 (stereo not drawn)	0	-1	14	-13	14	-16
Cc1ccc(-c2csc(NC(=O)c3cc([N+](=O)[O-])ccc3N3CCOCC3)n2)cc1	-2	0	4	-11	5	-3
Cc1ccc(C(C)C)c(OCCNCCc2ccccc2)c1	-1	15	-21	30*	28	-4
O=C(N/N=C/c1ccncc1)c1ccc(OCc2ccccc2)cc1	21*	3	1	-2	15	-7
COc1ccc(-[n+]2c(C)cc(/C=C3\Sc4ccccc4N3C)cc2C)cc1	12	21*	-26	81*	-10	40*
O=C1C2C3CC(C(Br)C3Br)C2C(=O)N1c1nccs1 (stereo not drawn)	-2	2	5	-3	10	-1
SMILES	M1 ag	CHO-K1 Ca ag	M1 PAM	CHRM1 antagonist	CHO-K1 Ca PAM	CHO-K1 Ca antag
O=c1c2cc(NC(=S)NCCCN3CCC(Cc4ccccc4)CC3)ccc2nc2n1CCCCC2	-2	10	-26	67*	11	-6
O=C(Cc1ccc(Br)cc1)OCC(=O)c1ccc[nH]1	-2	0	5	-11	-2	-10
Cc1ccc(C(=O)N2CCN(c3ccc(NC(=S)NC(=O)Cc4ccccc4)cc3)CC2)cc1	-1	21*	-6	18	5	24*
CC(=O)Nc1ccc(NC(=O)COC(=O)c2c3c(nc4ccccc24)CCN(Cc2ccccc2)C3)cc1	3	6	-23	45*	-9	5
Cc1cccc(Cn2c(N3CCN(C)CC3)nc3c2c(=O)[nH]c(=O)n3C)c1	-3	9	7	-4	18	-2
Cc1ccc(C(=O)N2[C@@H]3CN(C)C(=O)[C@@]2(Cc2ccccc2)[C@H]2C(=O)N(Cc4ccccc4)C(=O)[C@@H]32)cc1	-7	0	0	4	-7	-4
OC(COc1ccc(CNCCc2ccccc2F)cc1)CN1CCCCC1 (stereo not drawn)	-7	0	-18	38*	-11	2
CCCCn1nnnc1C1(C)CCC(=O)N1CCOc1ccccc1 (stereo not drawn)	.	7	.	.	14	-9
CCOC(=O)N1CCN(C(=O)c2ccc(NS(=O)(=O)c3ccc(C)cc3)cc2)CC1	4	4	0	0	20	2
Cc1ccc(C)c(C(=O)OCC(=O)Nc2ccc(N3CCOCC3)cc2)c1	3	1	25*	-24	12	-19
O=C(NC(Cc1ccccc1)C(=O)N1CCCCC1)c1ccccc1 (stereo not drawn)	0	3	10	-16	-7	0
CN(C)c1ccc(-c2csc(C(C)(O)c3ccc(F)c(F)c3)n2)cc1 (stereo not drawn)	-5	1	-13	25*	-7	9
CN1CCC(N2CCN(C3CN(CCc4ccccc4)S(=O)(=O)C3)CC2)CC1 (stereo not drawn)	-6	1	10	-8	15	4
CCC1(c2ccccc2)NC(=O)N(CC(=O)Nc2cccnc2Cl)C1=O (stereo not drawn)	4	2	14	-11	23	-2
CCN(c1ccccc1)S(=O)(=O)c1cc(C(=O)Nc2ccc(F)c(F)c2)ccc1F	0	13	-21	33*	0	20
COc1ccc(C(c2nnnn2Cc2ccccc2)N2CCN(C/C=C/c3ccccc3)CC2)cc1 (stereo not drawn)	-4	1	-24	35	3	-4
Cc1ccccc1OCC(=O)N(Cc1ccc(N(C)C)cc1)C1CCS(=O)(=O)C1 (stereo not drawn)	-5	1	1	5	19	-6
CC(=O)CCC(=O)N1CCC(n2nccc2NC(=O)c2ccccc2C)CC1	3	0	14	5	-9	10
CCCCC(O)(CCN1CCOCC1)c1ccc(Cl)cc1 (stereo not drawn)	-8	0	-21	87*	10	-10
CCC1CC(C(=O)Nc2ccccc2)C(=O)O1 (stereo not drawn)	-3	0	3	-3	8	-16

Source: PubChem BioAssay (The Scripps Research Institute Molecular Screening Center)
